Inconclusive results are not listed. Activity calls are given as the source filed them. Calls follow the shape of the dose curve; as a rule, active = well fitted inhibition curve with a large enough effect in the polarisation, with a control signal flat (not every such curve was filed as active); inconclusive = small, poorly fitted or top-dose-only effect, or effect the other way, or a change in a side signal; inactive = no such curve, though single readings can be large or run the other way; the % refers to the polarisation.
Test: Confirmation of Inhibitors Targeting the Menin-MLL Interaction in MLL Related Leukemias: Competition With Texas Red Labeled MLL-derived Mutant Peptide
Settings: fluorescence polarization, Texas Red MLL peptide displacement; series mostly up to 94.6 µM; FP change, negative = inhibition: at the top concentration
Excerpt: qHTS Assay for Inhibitors Targeting the Menin-MLL Interaction in MLL Related Leukemias
NIH Chemical Genomics Center [NCGC]
NIH Molecular Libraries Probe Centers Network [MLPCN]
Assay Submitter (PI): Jolanta Grembecka, Tomasz Cierpicki, University of Virginia
Translocations of the MLL (Mixed Lineage Leukemia) gene are frequently found in human leukemias affecting both children and adults. Fusion of MLL to one of more than 60 genes results in generation of oncogenic proteins upregulating Hox genes, which are vital to blood cell development. Patients harboring fusion of the MLL gene suffer from aggressive leukemias and respond poorly to available therapies. All of the oncogenic fusion proteins have a preserved N-terminal fragment of MLL that has been identified to interact with menin. It has been recently discovered that association with menin is critical to the leukemogenic activity of the MLL fusion oncoproteins. Selective targeting of the menin-MLL interaction could provide an attractive therapeutic approach to develop novel drugs for MLL-related leukemias. Small molecules blocking the menin-MLL interaction should reverse the oncogenic potential of MLL fusion proteins.
We have developed and optimized a fluorescence polarization-based assay for the identification of Menin-MLL inhibitors. The assay was run employing two different MLL-derived peptides. The present assay uses a 12 amino acid peptide labeled with fluorescein at its N-terminus. This peptide consists of the menin high affinity binding motif from MLL and is potently bound by menin. Another peptide with a mutated sequence, labeled with Texas Red, was used in parallel as a less stringent screen for inhibitors.
The present assay was run to confirm the activity of hits from the primary screen using the peptide with a mutated sequence, labeled with Texas Red.
The Menin protein, the MLL-wild type (w.t.) derived peptide (N-terminal 12 amino acids), the MLL-derived peptide labeled with Texas Red and the MLL-w.t. peptide labeled with Fluorescein were kindly supplied by laboratory of Dr. Jolanta Grembecka, University of Virginia. All protein and peptide solutions were stored in single use aliquots at -80C. The Eu3+ Cyrptate-conjugated mouse monoclonal antibody anti-6 Histidine (Eu3+-AB) and the Streptavidin-XL665 conjugate (XL665) were purchased from Cisbio International (Bedford, MA). All antibody and XL665 conjugate solution stocks were stored in single use aliquots at -20C. The Buffer components for all assays were purchased from Sigma-Aldrich (St. Louis, MO) and Invitrogen (Carlsbad, CA).
1. FP reaction buffer: 50 mM Tris-HCl pH 7.5, 50 mM NaCl, 1mM DTT.
Before use, 0.05% BSA is added.
2. Menin protein, MLL-w.t. labeled with fluorescein, MLL-mutant peptide labeled with texas red.
Stored in singe use aliquots at -80C.
3. MLL-w.t. unlabeled peptide as positive control: 10 uM final in FP buffer.
1. Prepare Menin at 200 nM, MLL-w.t.-fluorescein at 25 nM, and MLL-mutant-texas red at 50 nM mixture in FP buffer.
2. Prepare Menin at 200 nM, MLL-w.t.-fluorescein at 25 nM, MLL-mutant-texas red at 50 nM, and 10 uM MLL-w.t. unlabeled mixture in FP buffer.
3. Prepare MLL-w.t.-fluorescein at 25 nM and MLL-mutant-texas red at 50 nM mixture in FP buffer.
3. Dispense 4 ul per well of reagent in step 1 in columns 2, 4 - 48 in a black 1536 well plate, dispense 4 ul per well of reagents from steps 2 and 3 in columns 1 and 3 respectively. Incubate plate at ambient for 15 minutes.
4. Transfer 23 nl per well of compound to plate and incubate at ambient for 1 hr.
5. Read fluorescence polarization for each label using the PerkinElmer Envision.
Envision protocol for fluorescein: FITC FP Dual Enh Mirror, Excitation filter 480, Emission filter (1) P-pol 535, Emission filter (2) S-pol 535
Envision protocol for texas red: FP Dual Enh Mirror, Excitation filter 555, Emission filter (1) P-pol 632, Emission filter (2) S-pol 632
% is scaled to controls: 0 for no effect and ±100 for the full control effect; potency is read from the fitted curve at half-maximal effect.

FP change, negative = inhibition, inactive:
CCOC(=O)Cn1c2ccccc2n2nc(CCC(=O)O)c(=O)nc12 -1.21%
CCOC(=O)N1CCN(CCC(=O)c2ccc(Br)cc2)CC1 3.33%
CCN1CCN(CC(=O)Nc2ccc(C(C)=O)cc2)CC1 -11.2%
COc1ccccc1N(CC1CO1)S(=O)(=O)c1ccccc1 (stereo not given) 6.9%
O=C(Nc1cccn(Cc2c(Cl)cccc2Cl)c1=O)c1c(Cl)cccc1Cl 36.9% [at 288 µM]
Cc1cc2c(c(=O)n1Cc1ccccc1)C1O[C@](c3ccsc3)(Cc3cc(C#N)ccc31)O2 -15.7% [at 23.7 µM]
O=[N+]([O-])c1ccc(S(=O)(=O)c2ccccc2)nc1 -18.6% [at 288 µM]
Cc1c(C(=O)OCC(=O)Nc2ccc(S(N)(=O)=O)cc2)oc2c1ccc1ccccc12 62.1% [at 288 µM]
Cc1cc(N2CCOCC2)nc2ccc(Cl)cc12 1.95%
O=C(Nc1nccs1)C(Br)C(Br)c1ccccc1 (stereo not given) -29% [at 288 µM]
Nc1cccc2c1C(=O)N(C(=O)c1ccco1)C2=O -17.4%
CCC(C)C1NC(=O)C(CCNCS(=O)(=O)O)NC(=O)C(NC(=O)C(CCNCS(=O)(=O)O)NC(=O)C(NC(=O)C(CCNCS(=O)(=O)O)NC(=O)CCCCC(C)C)C(C)O)CCNC(=O)C(C(C)O)NC(=O)C(CCNCS(=O)(=O)O)NC(=O)C(CCNCS(=O)(=O)O)NC(=O)C(C(C)CC)NC1=O (stereo not given) 12.3%
CN1[C@H](CC(=O)c2ccccc2)CCC[C@H]1C[C@@H](O)c1ccccc1 -6.85% [at 288 µM]
COc1cc(O)c(C(=O)c2ccccc2)cc1O -15.4% [at 288 µM]
C=C(C)CNC(=S)Nc1cccc2cnccc12 5.3%
COc1ccc(OC)c(C(c2c(C)[nH][nH]c2=O)c2c(C)[nH][nH]c2=O)c1 -9.46% [at 288 µM]
C[N+]1(CCNC(=O)/C=N/O)CCCCC1 -11.8%
COc1ccccc1/C=N/n1c(N)c(S(=O)(=O)c2cccs2)c2nc3ccccc3nc21 34.1% [at 288 µM]
CCN1C(=O)[C@@H]2C(C(=O)c3cnccn3)=NN[C@@H]2C1=O -4.09%
Cc1c(F)cccc1NS(=O)(=O)c1ccc2c(c1)c(C)cc(=O)n2C -11.4%
Cc1ccc(C#CC(C)(O)C(C)(C)C)cn1 (stereo not given) 24.6%
N=c1oc2ccccc2cc1-c1nc(-c2ccc(Cl)cc2)cs1 -6.3%
O=C(NNCS(=O)(=O)O)c1ccncc1 3.6%
O=C(CC(=O)c1ccccc1)Nc1cc(C(F)(F)F)ccc1Cl 49.2%
CN1CCN(CC(=O)c2ccccc2F)CC1 4.65%
CCOC(=O)Cn1cnc2scc(-c3ccc(C)c(C)c3)c2c1=O -11.2%
Cc1ccccc1-c1n[nH]c(=S)n1C -6.97%
CCOC(=O)N1CCN(Cc2nnc(-c3ccccc3C)o2)CC1 17.8%
O=C(NC(=S)Nc1nc(-c2ccc(Br)cc2)cs1)c1cccnc1 31.5% [at 288 µM]
NC(=O)c1cc2ccccc2o/c1=N/NC(=O)c1cccc(F)c1 -15.5%
CC(=O)c1c(O)cc(O)cc1CC(=O)O -19.4%
O=C(/C=C/c1ccccc1)c1cccs1 34.2% [at 288 µM]

Potency, active:
O=C(Nc1ccc(F)c(Cl)c1)c1cc(-c2ccco2)on1 31.7 µM
NC(=NCCCCCCN=C(N)/N=C(\N)Nc1ccc(Cl)cc1)/N=C(\N)Nc1ccc(Cl)cc1 70.8 µM
CNC[C@H](CC1CCCCC1)NC[C@H](Cc1ccccc1)NCCC12CC3CC(CC(C3)C1)C2 63.1 µM
c1cc(CN2CCCNCCNCCCNCC2)ccc1CN1CCCNCCNCCCNCC1 22.4 µM
Cc1cc2c(N)cccc2nn1 141 µM
COc1cc2c(cc1NC(=S)NC(=O)c1c(OC)cccc1OC)oc1ccccc12 11.2 µM
O=C1Cc2ccccc2Sc2c(OCCN3CCCCC3)cccc21 126 µM
Cc1ccccc1-c1cncnc1NC1CCNCC1 126 µM
